High-throughput results (PubChem BioAssay)
Rows were chosen to be rich in hits. Some 3.7% of all compounds tested hit in one or more screens of this group.
S2 tox – viability counter-screen for ATXN expression inhibitors; 400,000 tested, 0.49% active; S2 cells (HEK-293 line with an ATXN2-luciferase reporter) viability, CellTiter-Fluor protease fluorescence, 24 h; Potency, µM (top dose mostly 56.7 µM), usual class: cytotoxic; also: nearly all actives have a fitted effect of over 40% in size
TGFb inhibitor – TGF-b pathway inhibition; Potency, µM (highest dose often 46.1 µM), hits mostly inhibitors; 410,000 tested, 1.2% active; HepG2 CAGA-GFP TGF-b/SMAD3 reporter, GFP fluorescence, 18 h; TGF-beta stimulated, 500 pg/mL final; also: nearly all actives have a fitted effect of over 65% in size
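Inhibition was scored as loss of TGF-beta-induced (500 pg/mL final, 18 hours, 37 degrees C) GFP in HEPG2 cells carrying a CAGA-GFP reporter, in DMEM with 1% FBS. Well GFP was summed per cell; Activity was normalised to unstimulated and stimulated DMSO wells, then concentration-response fitting.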
HepG2 tox – HepG2 cytotoxicity, counter-screen for TGF-b inhibitors; Potency, µM (doses to about 46.1 µM), most hits filed as cytotoxic; AID 588856; 410,000 tested, 0.76% active; HepG2 CAGA-GFP viability, ATP luminescence, 18 h
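HepG2 CAGA-GFP cells (1000/well, DMEM with 1% FBS) received compound, then TGF-beta at 500 pg/mL final, and were incubated 18 hours at 37 degrees C. Viability was read by CellTiter-Glo luminescence. Media-only wells were set as complete cell-killing and DMSO as no toxicity.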
GLP1R ag – agonists of human GLP-1 receptor; Potency, µM (highest dose often 45.6 µM), actives largely listed as activators; P43220; 380,000 tested, 0.007% active; HEK293 GLP-1R CRE-luciferase, luminescence, 4-6 h; cells express a hypersensitive GLP-1R form; AID 624172
Target sequence (P43220 whole entry, looked up): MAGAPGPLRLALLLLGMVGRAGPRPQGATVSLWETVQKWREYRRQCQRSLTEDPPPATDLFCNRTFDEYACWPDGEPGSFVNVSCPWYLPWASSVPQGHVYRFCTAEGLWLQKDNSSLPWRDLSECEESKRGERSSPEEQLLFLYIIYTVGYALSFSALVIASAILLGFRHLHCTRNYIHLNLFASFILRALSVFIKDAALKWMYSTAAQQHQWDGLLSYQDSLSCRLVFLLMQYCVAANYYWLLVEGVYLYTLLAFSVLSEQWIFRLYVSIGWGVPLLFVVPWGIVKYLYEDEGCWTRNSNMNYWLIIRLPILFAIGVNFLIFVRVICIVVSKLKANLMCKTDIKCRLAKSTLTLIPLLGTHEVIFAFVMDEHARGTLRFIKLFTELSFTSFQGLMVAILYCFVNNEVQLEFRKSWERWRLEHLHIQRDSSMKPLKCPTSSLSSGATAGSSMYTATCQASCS
ATXN2 expr inh – inhibitors of ATXN2 expression; Potency, µM (titrated, usually from 57 µM), usual class: inhibitors; AID 1745845; HEK-293 ATXN2-luciferase reporter, luminescence, 24 h; 360,000 tested, 0.72% active; also: nearly all actives have a fitted effect of over 55% in size
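qHTS (up to 57 uM final) was run with 24 h compound exposure of reporter cells at 37 °C. Each well was multiplexed: SteadyGlo luminescence measured ATXN2-luciferase expression after a fluorogenic Gly-Phe-AFC viability readout (25 uM final).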
GLP-1R inv ag – inverse agonists of human GLP-1 receptor | HEK293 GLP-1R CRE-luciferase, luminescence, 24 h; GLP-1R form is constitutively active | 410,000 tested, 1.6% active | Potency, µM (highest dose often 38.3 µM), most hits filed as inhibitors | P43220; also: nearly all actives have a fitted effect of over 55% in size
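HEK293 cells stably co-expressing a cAMP-responsive luciferase reporter and constitutively active GLP-1R were seeded, incubated 12 h, then exposed to compounds for 24 h at 37 C. Luminescence was read 12 min after detection reagent; inverse agonists lower signal.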
Large screens that a line does not name were inactive. Calls follow the shape of the dose curve; as a rule, active = well fitted curve in the direction sought with a large enough effect; inconclusive = small, poorly fitted or top-dose-only effect, or another doubt; inactive = no such curve, though single readings can be large; an effect the other way counts as inactive or inconclusive.

COc1ccccc1Cn1c(CNS(=O)(=O)c2ccc(C(C)C)cc2)nc2cccnc21	TGFb inhibitor inconclusive (no result: S2 tox, GLP1R ag, ATXN2 expr inh)
Cc1ccc(CCNS(=O)(=O)c2ccc3c(c2)CCN3C(=O)CCC(=O)O)cc1	none (no result: GLP1R ag)
COc1ccc(C(=O)c2no[n+]([O-])c2C(=O)c2ccc(OC)cc2)cc1	S2 tox 28µM, TGFb inhibitor inconclusive, ATXN2 expr inh inconclusive
COc1ccccc1-c1c(C)nn2c(N3CCOCC3)cc(C)nc12	none
CC1=Nc2cc(C(=O)O)ccc2Sc2ccc(C)cc21	none
O=S(=O)(Nc1ccc(-c2csc(-c3ccccc3)n2)cc1)c1ccccc1	S2 tox inconclusive, TGFb inhibitor inconclusive, HepG2 tox 14.1µM, GLP-1R inv ag inconclusive
COc1ccc(/C=C/C(=O)c2ccccc2)cc1COc1ccc(F)cc1	S2 tox inconclusive, ATXN2 expr inh inconclusive
CC1=NN(C(=O)c2csc(C(C)C)c2)C(O)(C(F)(F)F)C1 (stereo not drawn)	TGFb inhibitor inconclusive, GLP-1R inv ag 1.3µM
COc1cc(SC#N)ccc1N=Cc1c(C)[nH]n(-c2ccc(C)c(C)c2)c1=O	S2 tox 12.6µM, TGFb inhibitor inconclusive, HepG2 tox 8.91µM, ATXN2 expr inh 11.2µM, GLP-1R inv ag inconclusive
CCOC(=O)CSc1nc2sc(C)c(C)c2c(=O)[nH]1	none
CC(C)CCn1c(=O)c2sccc2n2c(CCCC(=O)NC3CCC(C)CC3)nnc12 (stereo not drawn)	TGFb inhibitor inconclusive (no result: S2 tox, GLP1R ag, ATXN2 expr inh)
CCCC1=Nc2cc(C(=O)NC(C)c3ccccc3)ccc2Sc2ccc(C)cc21 (stereo not drawn)	S2 tox inconclusive, TGFb inhibitor inconclusive, GLP-1R inv ag 4.5µM
Cc1ccc(S(=O)(=O)N(C)c2ccc(C(=O)NCC(c3ccco3)N(C)C)cc2)cc1 (stereo not drawn)	GLP-1R inv ag 7.08µM
Cc1ccc(-n2ncc3c(Nc4ccc(Oc5ccccc5)cc4)ncnc32)c(C)c1	S2 tox inconclusive, TGFb inhibitor inconclusive, ATXN2 expr inh inconclusive, GLP-1R inv ag 10µM (no result: GLP1R ag)
N#CC(=C(O)COC(=O)CCC1CCCCC1)c1nc2ccccc2[nH]1	ATXN2 expr inh 20µM (no result: S2 tox)
CC(C)c1nnc(NC(=O)c2nc(S(=O)(=O)Cc3ccc(F)cc3)ncc2Cl)s1	S2 tox inconclusive, TGFb inhibitor inconclusive, GLP-1R inv ag inconclusive
CN1CCN(CC(O)COC(c2ccc(Cl)cc2)c2ccc(Cl)cc2)CC1 (stereo not drawn)	TGFb inhibitor inconclusive, HepG2 tox 10µM, GLP-1R inv ag inconclusive (no result: ATXN2 expr inh)
CC(C)CCN1CCC(Cc2ccccc2)(NC(=O)c2ccccc2)C1=O (stereo not drawn)	S2 tox inconclusive
NC(COCc1ccccc1)c1csc(NC(=O)Nc2cccc(C(F)(F)F)c2)n1 (stereo not drawn)	TGFb inhibitor 14µM, ATXN2 expr inh inconclusive, GLP-1R inv ag inconclusive (no result: S2 tox)
Cc1cccc(-n2ncc3c(Nc4c(C)cc(C)cc4C)ncnc32)c1	S2 tox inconclusive, TGFb inhibitor inconclusive, GLP-1R inv ag 5.6µM (no result: GLP1R ag)
CC(C)(CNC(=O)c1cnn(-c2nccc(-c3ccccc3F)n2)c1C1CC1)N1CCOCC1	none (no result: TGFb inhibitor, HepG2 tox, GLP1R ag, ATXN2 expr inh, GLP-1R inv ag)
CC(C)(C)C1C/C(=C/c2ccccn2)C(=O)/C(=C/c2ccccn2)C1 (stereo not drawn)	S2 tox 1.78µM, TGFb inhibitor 0.891µM, ATXN2 expr inh 1.41µM, GLP-1R inv ag inconclusive
COC(=O)c1c(N)n(CCCN2CCOCC2)c2nc3ccccc3nc12	none
Cc1ccc(Nc2c3c(nc4ccccc24)CCC3)cc1F	S2 tox 28.2µM, TGFb inhibitor inconclusive, GLP-1R inv ag inconclusive
CN(c1ncc(C(F)(F)F)cc1Cl)N1C(=O)c2cccc(N)c2C1=O	GLP-1R inv ag 3.2µM
O=c1oc2ccccc2c(NC2CCCCC2)c1NS(=O)(=O)c1ccc(F)cc1	GLP-1R inv ag inconclusive
COC(=O)Cc1cc(=O)n2[nH]c(C)c(-c3ccccc3)c2n1	none
C#CCN(C[C@@H]1[C@@H](OC(=O)NCc2ccco2)[C@@H](OC(=O)NCc2ccco2)Cn2c(=O)n(CCCCCC)c(=O)n21)S(=O)(=O)c1ccc(C)cc1	TGFb inhibitor inconclusive, GLP-1R inv ag inconclusive
COC(=O)C1=C(C)N(Cc2ccccc2)C(=S)N[C@H]1c1ccc(Br)cc1	S2 tox inconclusive, TGFb inhibitor 13µM, ATXN2 expr inh inconclusive, GLP-1R inv ag inconclusive
O=c1[nH]c(=O)n(CCOc2ccc(Cl)cc2)cc1Br	none
CC(C)Nc1ccc(Nc2ccnc3cc4ccccc4cc23)cc1	TGFb inhibitor inconclusive, HepG2 tox 11.2µM, ATXN2 expr inh inconclusive, GLP-1R inv ag 3.16µM (no result: S2 tox)
Cc1cccc(NC(=O)c2ccc(Cl)c(S(=O)(=O)N3CCc4ccccc43)c2)n1	TGFb inhibitor inconclusive, GLP-1R inv ag 11µM (no result: ATXN2 expr inh)
CC(C)CC1=NN(C(=O)c2cccnc2)C(O)(C(F)(F)F)C1 (stereo not drawn)	S2 tox inconclusive, GLP-1R inv ag inconclusive
N#C/C(=C\c1ccc([N+](=O)[O-])o1)c1nc2ccccc2[nH]1	TGFb inhibitor inconclusive, ATXN2 expr inh 12.6µM
Cc1[nH]n2c(=O)cc(C(C)(C)C)nc2c1-c1ccccc1	ATXN2 expr inh 17.8µM, GLP-1R inv ag 3.55µM
COc1ccccc1Cn1c(CNS(=O)(=O)c2ccc(CC(C)C)cc2)nc2cccnc21	TGFb inhibitor 12.6µM, GLP-1R inv ag inconclusive (no result: S2 tox, GLP1R ag, ATXN2 expr inh)
CC(C)c1nnc(NC(=O)c2nc(S(=O)(=O)Cc3ccccc3F)ncc2Cl)s1	S2 tox 7.08µM, TGFb inhibitor 12.6µM, ATXN2 expr inh 10µM, GLP-1R inv ag inconclusive
COc1cc2nc(N(CCCN(C)C)C(=O)c3ccc(S(=O)(=O)N4CCc5ccccc54)cc3)sc2cc1OC	GLP-1R inv ag inconclusive
Cc1ccc(NC(=O)Cc2ccc(-c3ccccc3)cc2)nc1	TGFb inhibitor inconclusive, ATXN2 expr inh inconclusive, GLP-1R inv ag 10µM
